A selection: hits, their analogues and other compounds. The true share with any hit is near 6%.
D1 potentiator – Potentiators of Human D1 Dopamine Receptor: qHTS; 360,000 compounds, 0.036% hits; potentiation, % at 10 µM; HEK293 TREx D1 cells, calcium flux, dopamine EC20 potentiation; D(1A) dopamine receptor (Homo sapiens), P21728; in the data active means potentiation above about 30%; further: 0% is about no effect
Target sequence (P21728 whole entry, looked up): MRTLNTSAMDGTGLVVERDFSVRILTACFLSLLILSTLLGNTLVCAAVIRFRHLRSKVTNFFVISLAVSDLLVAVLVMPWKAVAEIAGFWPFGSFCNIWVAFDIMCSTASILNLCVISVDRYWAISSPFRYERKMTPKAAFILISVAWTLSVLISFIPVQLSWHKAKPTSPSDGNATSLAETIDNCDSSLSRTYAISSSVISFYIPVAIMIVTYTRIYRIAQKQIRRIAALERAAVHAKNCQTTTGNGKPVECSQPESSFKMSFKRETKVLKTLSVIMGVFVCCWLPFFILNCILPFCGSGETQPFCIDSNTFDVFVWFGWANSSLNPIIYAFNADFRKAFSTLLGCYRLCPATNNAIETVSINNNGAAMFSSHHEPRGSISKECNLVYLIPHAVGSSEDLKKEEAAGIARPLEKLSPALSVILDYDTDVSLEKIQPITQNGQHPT
D1 antag – Antagonist of Human D 1 Dopamine Receptor: qHTS; activity change, negative = inhibition, % at 10 µM; D(1A) dopamine receptor (Homo sapiens), P21728; HEK293 TREx D1 cells, calcium flux, dopamine EC80; active compounds read low; 360,000 compounds, 3.2% hits; AID 504652, 2011; in the data active means activity change below about -30%; further: on the % scale 0 is the no-effect control and ±100 the full control effect
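Inducible Hek293 Trex D1 cells (tetracycline, overnight, 30 C). Calcium dye 30–90 min RT. Antagonist mode: EC80 dopamine added after 180 s compound read.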
D3 ag – qHTS of D3 Dopamine Receptor Agonist: qHTS | AID 652048, 2013 | 410,000 compounds, 0.58% hits | max activation, % | D3R DiscoveRx beta-arrestin cells, luminescence, 90 min; in the data active means max activation above about 30%; further: 0% is about no effect
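Cells at 1500/well, incubated overnight, then treated with pinned compounds (dopamine as control) for 90 min at 37 degrees C. DiscoveRx reagent added for 30 - 60 minutes at room temperature; luminescence read.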
D1 ag – Allosteric Agonists of the Human D1 Dopamine Receptor: qHTS; activation, % at 2 µM; 360,000 compounds, 1% hits; D(1A) dopamine receptor (Homo sapiens), P21728; HEK293 T-REx D1 cells, calcium flux, agonist mode; in the data active means activation above about 30%; further: 0% is about no effect
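Inducible HEK293 T-REx D1 cells, force-coupled to calcium signalling, were plated at 4000 cells/well with tetracycline and held overnight at 30 C. After no-wash calcium dye loading, compound-evoked calcium rise over 180 s flagged agonists.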
DRD3 antagonist – qHTS of D3 Dopamine Receptor Antagonist: qHTS | D(3) dopamine receptor (Homo sapiens), P35462 | D3R cells, DiscoveRx beta-arrestin luminescence, antagonist mode; active compounds read low | max response, negative = inhibition, % | 360,000 compounds, 2.5% hits | AID 652054, 2013; in the data active means max response below about -50%; inconclusive means no clear call, values can overlap the other calls; further: on the % scale 0 is the no-effect control and ±100 the full control effect
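Cells expressing the human receptor were seeded at 1500 cells/well, incubated overnight at 37 degrees C in 5% CO2, then exposed to library compounds with dopamine controls for 90 minutes at 37 degrees C before luminescent detection.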
Numbers without * were called inactive; ? = inconclusive; . = no result shown.

SMILES	D1 potentiator	D1 antag	D3 ag	D1 ag	DRD3 antagonist
Cc1cc2nc3c(=O)n(C4CCCCC4)c(=O)[nH]c3nc2cc1N	-8	-24	4	213*	7
COCCOCCn1c(/C=C/c2ccccc2)nc2ccccc21	1	-1	-5	0	1
O=C(Cn1c(-c2cccs2)cc2cc(F)ccc21)NCCCN1CCN(c2ccc(F)cc2)CC1	0	-35*	1	-2	.
Cn1nc(-c2ccc(OCC(=O)Nc3ccc(Cl)cc3)cc2)c2ccccc2c1=O	-4	2	4	14	.
CC(C)Oc1ccc(F)cc1-c1cc(C(=O)NC2CCCCC2)[nH]n1	.	.	-15	.	0
COc1ccccc1N1CCN(CCCNC(=O)c2cnn(-c3ccccc3)c2C2CCN(C(=O)OC(C)(C)C)CC2)CC1	-9	-7	-27	2	.
C[C@H](CSC(=O)c1ccccc1)C(=O)N1C[C@@H](Sc2ccccc2)C[C@H]1C(=O)O	.	.	2	.	.
CCOC(=O)N1CCN(C(=O)CCn2c(=S)[nH]c3ccsc3c2=O)CC1	-4	-49*	19	-1	24
Cc1ccc([N+](=O)[O-])cc1NC(=O)CCSc1ccc(Cl)cc1	-9	-42*	-21	34*	-23
Cc1nn(C(=O)c2ccccc2F)c(C)c1S(=O)(=O)N1CCOCC1	3	-10	6	1	.
Cc1nnc(N2CCCC(C(=O)Nc3cccc(C(F)(F)F)c3)C2)c2nn(-c3ccccc3)c(C)c12 (centres undefined)	2	15	10	0	.
CCC1CCc2sc(C(=O)NCC(c3ccccc3OC)N3CCCC3)cc2C1 (centres undefined)	.	21	-19	9	?
CCC(C)NCCCOc1c(C)cc(C)cc1Br (centres undefined)	-7	11	-4	32*	-54*
CCN1C/C(=C/c2ccc(N3CCOCC3)cc2)C(=O)/C(=C/c2ccc(N3CCOCC3)cc2)C1	-6	5	2	88*	3
COc1ccc(C(=O)N2CCN(C3CCC(c4ccccc4)CC3)CC2)cc1OC (centres undefined)	-12	-37*	-28	-1	?
Fc1ccccc1Cn1c2[n+](c3ccc(C(F)(F)F)cc31)CCCCC2	-2	-1	5	0	-3
CC(=O)N1CCc2c(sc(NC(=O)c3ccc([N+](=O)[O-])o3)c2C#N)C1	0	-7	-12	0	-59*
CCc1cccc(C)c1NC(=O)CN1C(=O)c2ccccc2Sc2ncccc21	-1	6	-6	4	.
COCCN1C=C2C(=O)C(C)(OC(=O)c3cccs3)C(=O)C=C2C=C1CCCC(=O)OC (centres undefined)	-6	-36*	3	6	-6
O=C(CSC1=NCCN1)Nc1cccc(C(F)(F)F)c1	-7	-15	-11	5	-65*
CCOc1ccccc1NC(=O)C(=O)Nc1ccc2nc3n(c(=O)c2c1)CCCCC3	1	7	2	1	.
CCOc1ccccc1NC(=O)C(C)n1nnc2sc3c(c2c1=O)CCCC3 (centres undefined)	5	-3	-8	1	.
O=C(CN1CCN(c2ccccn2)CC1)Nc1ccc(F)c(F)c1	1	5	22	3	18
COc1ccccc1CNC(=O)c1ccc(CS(=O)(=O)c2ccccc2OC)o1	-7	-89*	-3	3	-24
COC(=O)C[C@@H]1C=C[C@H](NC(=O)Cc2ccccn2)[C@@H](CO)O1	.	.	30*	.	-1
SMILES	D1 potentiator	D1 antag	D3 ag	D1 ag	DRD3 antagonist
Cc1cccc(C)c1NC(=O)c1cc(S(N)(=O)=O)c(Cl)cc1O	.	.	-1	.	.
CCN(CC)C(=S)Nc1ccc(C(=O)OC)cc1	-4	9	-1	0	6
C=CC[N+]1([C@H]2C[C@H]3[C@@H]4CC[C@H]5C[C@H](O)[C@@H](N6CCOCC6)C[C@]5(C)[C@H]4CC[C@]3(C)[C@H]2OC(C)=O)CCCC1	.	.	-9	.	.
COC(=O)c1ccc(NC(=O)CN2CCN(c3ccccc3)CC2)cc1	-4	-19	33*	2	-25
Cc1ccc(C(=O)COC(=O)c2ccncc2)cc1[N+](=O)[O-]	-2	3	-6	4	-92*
CC(C)N1CCc2c(sc(NC(=S)NC(=O)c3ccccc3)c2C#N)C1	-3	-26	-20	26	-15
CCN(Cc1nc(-c2cccc(C)c2)no1)S(=O)(=O)c1ccc(C)cc1	2	2	5	11	.
CN1CCN(C2Cc3ccc(F)cc3Sc3cc(F)c(Cl)cc32)CC1 (centres undefined)	.	.	-21	.	-105*
CC(Oc1ccc(Cl)cc1)C(=O)NCCCn1ccnc1 (centres undefined)	-7	4	3	0	21
COc1ccc(OC)c(CNC(=O)C(C)n2c(C)c3cnn(-c4ccccc4)c(=O)c3c2C)c1 (centres undefined)	-3	-6	0	0	.
OC(CN1CCN(c2ccccc2Cl)CC1)c1ccccc1 (centres undefined)	-18	0	-2	2	-84*
COc1ccc(NC(=O)c2c(C)oc3ccc(O)c(CN4CCCCCC4)c23)cc1Cl	-2	-21	-26	-3	.
O=C(CSC1CC(=O)N(CCc2ccccc2)C1=O)Nc1cccc(Cl)c1 (centres undefined)	0	-4	-1	33*	14
O=C(Cc1ccccc1)Nc1c(C(=O)N2CCN(c3ccc(F)cc3)CC2)oc2ccccc12	-2	-43*	-6	6	.
CC[C@H](C)NC(=O)CCCCCn1c(=S)[nH]c2c([nH]c3ccc(OC)cc32)c1=O	-4	-6	3	-1	-7
O=C(Nc1cccc(C(F)(F)F)c1)c1cc2nc(-c3ccc4c(c3)OCO4)cc(C(F)(F)F)n2n1	-3	6	7	-1	.
COc1ccc(NC(=O)C2C(=O)N(C)C3(C)CC2c2ccccc2O3)cc1 (centres undefined)	0	-32*	2	0	8
O=C(Oc1c(CN2CCOCC2)cc(Cl)c2cccnc12)c1ccccc1Br	-2	-10	-28	0	-80*
Cc1ccc(C(=O)N2CCN(CCNC(=O)C(=O)Nc3ccc(Cl)cc3)CC2)cc1	-5	-11	-22	1	-61*
CCCc1nc(C(C)(C)O)c(C(=O)O)n1Cc1ccc(-c2ccccc2-c2nn[nH]n2)cc1	0	-43*	.	0	.
CCOC(=O)c1cc2c(=O)n3ccccc3nc2n(C(C)C)c1=NC(=O)C(C)(C)Oc1ccc(Cl)cc1	-1	-40*	7	-1	.

Screens from PubChem.
